These sequences were tested against ETV1 (Homo sapiens, UniProt P50549 1-477) (assay: DAPPL (digital affinity profiling via proximity ligation, sequencing); 10 mM Tris-HCl pH 7.5, 50 mM NaCl, 1 mM DTT, 4% glycerol, room temperature, 30 min; GST-TFs on glutathione beads, 16-mer random dsDNA library, 0.1% formaldehyde crosslink after washing; high values mean tight binding). Details: protein: recombinant; tags: N-terminal GST; dsDNA, one strand shown.
How it was run: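 Binding signal is given per hexamer as its read frequency for a factor divided by its frequency in the tag-only sample. GST-fused human transcription factors were expressed in yeast, captured on glutathione beads, barcoded with DNA and pooled with that sample, then incubated with 200 nmole of a 16-mer random double-stranded DNA library in Tris/NaCl/DTT/glycerol buffer for 30 min at room temperature. The pools were then washed, crosslinked, proximity-ligated, amplified by PCR and sequenced on an Illumina NextSeq500.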

ETV1, sequence (P50549 whole entry, the tested form may be a part): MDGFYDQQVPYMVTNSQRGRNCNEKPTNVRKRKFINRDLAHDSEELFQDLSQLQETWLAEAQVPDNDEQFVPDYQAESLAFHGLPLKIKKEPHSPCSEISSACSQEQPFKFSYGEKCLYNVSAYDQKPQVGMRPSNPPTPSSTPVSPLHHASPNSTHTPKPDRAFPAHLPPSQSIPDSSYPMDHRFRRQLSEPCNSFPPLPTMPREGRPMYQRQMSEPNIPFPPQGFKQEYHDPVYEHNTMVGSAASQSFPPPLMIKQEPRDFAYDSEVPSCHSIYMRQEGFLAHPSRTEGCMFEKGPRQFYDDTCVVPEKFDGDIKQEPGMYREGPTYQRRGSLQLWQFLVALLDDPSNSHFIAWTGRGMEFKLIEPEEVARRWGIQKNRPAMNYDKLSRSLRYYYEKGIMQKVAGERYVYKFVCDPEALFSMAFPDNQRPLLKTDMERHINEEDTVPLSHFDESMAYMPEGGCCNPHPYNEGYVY

Sequence | binding signal
TTTTCC | 1.65 fold enrichment (6-mer frequency, TF over GST control)
CGATTA | 1.13 fold enrichment (6-mer frequency, TF over GST control)
TATTTT | 1.48 fold enrichment (6-mer frequency, TF over GST control)
TCCTCG | 1.65 fold enrichment (6-mer frequency, TF over GST control)
GTTGCT | 1.38 fold enrichment (6-mer frequency, TF over GST control)
TCCGCC | 1.59 fold enrichment (6-mer frequency, TF over GST control)
TCTCTG | 1.46 fold enrichment (6-mer frequency, TF over GST control)
TTTAAC | 1.18 fold enrichment (6-mer frequency, TF over GST control)
ATTGCA | 1.17 fold enrichment (6-mer frequency, TF over GST control)
ACGTCT | 1.14 fold enrichment (6-mer frequency, TF over GST control)
TCTACT | 1.47 fold enrichment (6-mer frequency, TF over GST control)
TCATCC | 1.35 fold enrichment (6-mer frequency, TF over GST control)
TATCGA | 1.31 fold enrichment (6-mer frequency, TF over GST control)
CTACTC | 1.32 fold enrichment (6-mer frequency, TF over GST control)
AATTAC | 1.34 fold enrichment (6-mer frequency, TF over GST control)
TCTGGC | 1.24 fold enrichment (6-mer frequency, TF over GST control)
CCCGAC | 1.36 fold enrichment (6-mer frequency, TF over GST control)
CAAGAT | 1.06 fold enrichment (6-mer frequency, TF over GST control)
TTAGCA | 1.32 fold enrichment (6-mer frequency, TF over GST control)
CATTTG | 1.32 fold enrichment (6-mer frequency, TF over GST control)

Sequence | binding signal
TCTTCT | 1.25 fold enrichment (6-mer frequency, TF over GST control)
AATCCT | 1.35 fold enrichment (6-mer frequency, TF over GST control)
CCCCCT | 1.2 fold enrichment (6-mer frequency, TF over GST control)
ACATCC | 2.66 fold enrichment (6-mer frequency, TF over GST control)
TTTTGT | 1.32 fold enrichment (6-mer frequency, TF over GST control)
ACATAA | 1.07 fold enrichment (6-mer frequency, TF over GST control)
TTCTCG | 1.29 fold enrichment (6-mer frequency, TF over GST control)
AAATCT | 1.35 fold enrichment (6-mer frequency, TF over GST control)
TTCTCC | 1.45 fold enrichment (6-mer frequency, TF over GST control)
CTTGCG | 1.41 fold enrichment (6-mer frequency, TF over GST control)
ACGTTC | 1.28 fold enrichment (6-mer frequency, TF over GST control)
AATTAA | 1.26 fold enrichment (6-mer frequency, TF over GST control)
GTTCCT | 1.79 fold enrichment (6-mer frequency, TF over GST control)
ACTTAT | 1.42 fold enrichment (6-mer frequency, TF over GST control)
AATTTA | 1.22 fold enrichment (6-mer frequency, TF over GST control)
CACGAT | 1.28 fold enrichment (6-mer frequency, TF over GST control)
CTCTCT | 1.49 fold enrichment (6-mer frequency, TF over GST control)
GCCTAC | 1.2 fold enrichment (6-mer frequency, TF over GST control)
GCCTCG | 1.26 fold enrichment (6-mer frequency, TF over GST control)
AACTAG | 1.15 fold enrichment (6-mer frequency, TF over GST control)

— PMC7862700, “An all-to-all approach to the identification of sequence-specific readers for epigenetic DNA modifications on cytosine”
